{"source": "ChEMBL document CHEMBL3988442", "about": "“University of Dundee, Small-Polar-MMV Screening Library” (2021)", "data": [{"molecular_target": "AMP-activated protein kinase, AMPK (Homo sapiens) (UniProt P54646+O43741+P54619+Q9UGJ0+Q9Y478+Q13131+Q9UGI9)", "assay": "AMP-dependent Kinase enzyme assay. An in vitro enzyme assay that detects ADP turnover that is directly proportional to AMPK activity. This uses naive AMPK that is activated during the assay with MK-8722", "type": "functional", "set-up": "scale not given: direction of the effect not stated beside the values", "conditions": "30 µM", "units": {"Percent Effect": "%"}, "values": [{"smiles": "c1ccc(CCCn2ccnc2-c2cn(C3CCNCC3)nn2)nc1", "Percent Effect": -13.8}, {"smiles": "c1ccc(Cc2noc(-c3ccc(NCC4COCCO4)nc3)n2)cc1", "note": "(centres undefined)", "Percent Effect": 8.79}, {"smiles": "CCNC(=O)CN(CC)C(=O)c1csc(Cc2ccccc2F)n1", "Percent Effect": 4.98}, {"smiles": "COc1ccc(Cl)cc1-n1nc(C2CCCC2)nc1Cn1cnnn1", "Percent Effect": -6.62}, {"smiles": "CC(C)Oc1cccc(F)c1C(C(=O)O)N1CCCC1", "note": "(centres undefined)", "Percent Effect": 8.59}, {"smiles": "CC1(c2ncc(CN3CCN(c4ccccn4)CC3)cn2)CCCCO1", "note": "(centres undefined)", "Percent Effect": 5.55}, {"smiles": "NC(=O)NC1CCN(Cc2ccc(Br)c(F)c2)CC1", "Percent Effect": 4.07}, {"smiles": "O=C(CCn1cc(Cl)cn1)N1CCCC(O)(CO)CC1", "note": "(centres undefined)", "Percent Effect": -3.36}, {"smiles": "Cc1cc(C(=O)N2CC[C@](C)(O)[C@H](C)C2)c(C)n1C", "Percent Effect": -6.41}, {"smiles": "CN1CCN(c2ncc(CNCCCc3cccc(F)c3)cn2)CC1", "Percent Effect": 4.72}, {"smiles": "NC(=O)COc1cccc(Cn2cc(Br)cn2)c1", "Percent Effect": 3.8}, {"smiles": "O=C(O)CCc1cc2n(n1)CCCN(C(=O)c1ccc(Cl)s1)C2", "Percent Effect": 2.58}, {"smiles": "COCC(C)(O)CNC(=O)c1cc(-c2ccc(F)cc2)nn1C", "note": "(centres undefined)", "Percent Effect": 2.75}, {"smiles": "O=C(NCc1ccc(OCC2CC2)nc1)C1COc2ccccc2O1", "note": "(centres undefined)", "Percent Effect": -1.03}, {"smiles": "Cc1nn(C)c(C)c1-c1ccc(=O)n(C(C)C(=O)NC2CC2)n1", "note": "(centres undefined)", "Percent Effect": 9.59}, {"smiles": "Cc1n[nH]c(C)c1CNc1ccc(-c2nc(C3CC3)no2)cn1", "Percent Effect": -4.61}, {"smiles": "CN(CC(O)C(F)(F)F)C(=O)Nc1cccc(N2CCCC2)c1", "note": "(centres undefined)", "Percent Effect": -4.79}, {"smiles": "CC(C)(CNc1c(C#N)cnc2ccc(Cl)cc12)C(N)=O", "Percent Effect": 6.25}, {"smiles": "Cc1ccnc(C2COCCN2C)n1", "note": "(centres undefined)", "Percent Effect": 26}, {"smiles": "CS(=O)(=O)CCCN1CCSCC1c1ccc(Cl)cc1", "note": "(centres undefined)", "Percent Effect": -4.65}, {"smiles": "COc1cc(-c2cccc3c2OC(CN)C3)ccc1O", "note": "(centres undefined)", "Percent Effect": 59.7}, {"smiles": "O=C(O)C1(O)CCN(c2ccc3cccc(Cl)c3n2)CC1", "Percent Effect": 13.6}, {"smiles": "COc1ccc(F)cc1CN(CC(N)=O)C(C)C", "Percent Effect": -8.18}, {"smiles": "Cc1cc(C(=O)NCCN2CCCCC2C)nn1C(C)(C)C", "note": "(centres undefined)", "Percent Effect": 1.65}, {"smiles": "COC(=O)CSCc1noc(-c2ccc(Cl)cc2)n1", "Percent Effect": -9.28}, {"smiles": "CCc1csc(NC(=O)Nc2c(C)n[nH]c2C)n1", "Percent Effect": -1.09}, {"smiles": "CC(=O)NCC(=O)Nc1cc(C)n(-c2ccc(Cl)cc2Cl)n1", "Percent Effect": 3.23}, {"smiles": "CCc1cc(=O)[nH]c(-c2ccc(NC(C)CN3CCOCC3)nc2)n1", "note": "(centres undefined)", "Percent Effect": -2.92}, {"smiles": "CC(C)Oc1ncccc1CNC(=O)NC(C)c1cccs1", "note": "(centres undefined)", "Percent Effect": -3.91}, {"smiles": "CC(C)N(C(=O)Cn1cc(Cl)cn1)c1ccccc1", "Percent Effect": -3.03}, {"smiles": "O=C(c1ccncc1)N1CCCC(C2=Nc3ccccc3S(=O)(=O)N2)C1", "note": "(centres undefined)", "Percent Effect": 8.81}, {"smiles": "CCC(NC(=O)C(C)C)c1ccccc1C", "note": "(centres undefined)", "Percent Effect": 8.49}, {"smiles": "CC1CCCCN1C(=O)COc1nc(C(C)(C)C)no1", "note": "(centres undefined)", "Percent Effect": -0.675}, {"smiles": "N#Cc1ccc(SCCC(=O)O)cc1", "Percent Effect": 6.5}, {"smiles": "CN(C)S(=O)(=O)N1CC[C@]2(O)CCN(c3cc(C#N)ccn3)C[C@@H]2C1", "Percent Effect": -3.03}, {"smiles": "COC(=O)c1ccc(N(C(=O)c2cscn2)C(C)C)c(C)c1", "Percent Effect": -0.314}, {"smiles": "CS(=O)(=O)N1CCC(CNc2c(Cl)cccc2C#N)CC1", "Percent Effect": 7.5}, {"smiles": "CNc1cc2c(nn1)CCN(C(=O)c1ccccc1-n1cccn1)C2", "Percent Effect": -15.3}, {"smiles": "CC(=O)NCCCNC(=O)N1CCN(c2cc(F)ccc2F)CC1", "Percent Effect": 6.39}]}]}
